This is an account of results in PubChem BioAssay.

Activity calls are given as the source filed them. Unless noted, how the calls were made is not given here.

Test [1] can be described thus: compound effects on lung adenocarcinoma cell viability – A549, calcein-AM fluorescence, 48 h, basal, profiling panel (AID 1162). Further: test concentration not given here. To be noted: higher = more signal.
A short description of test [2]: compound effects on differentiated 3T3-L1 adipocyte viability – cell-based, 3T3-L1 adipocytes, calcein-AM fluorescence, 48 h, basal, profiling panel (AID 1163). Further: test concentration not given here. To be noted: 3T3-L1 adipocytes viability, higher = more signal.
Test [3] in a line: compound effects on hepatocellular carcinoma cell viability – HepG2, calcein-AM fluorescence, 48 h, basal, profiling panel (AID 1164). Further: test concentration not given here. To be noted: higher = more signal.
Test [4] is described as follows: compound effects on multiple myeloma cell viability – MM1S, calcein-AM fluorescence, 48 h, basal, profiling panel (AID 1165).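 Further: viability of MM1S multiple myeloma cells under basal unstimulated conditions; test concentration not given here.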 To be noted: higher = more signal.
A short description of test [5]: calcein-AM signal in unstimulated myeloma cells – cell-based, calcein-AM fluorescence, 48 h, PK04 Diversity Set, profiling panel (AID 1166).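 Further: cells grown under basal conditions without added stimulus; test concentration not given here.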 To be noted: RPMI8226 myeloma viability, higher = more signal.
Test [6] is described as follows: JC-1 mitochondrial signal, unstimulated HepG2 cells – cell-based, JC-1 fluorescence, 24 h, 100 nL compound, profiling panel (AID 1167). Further: test concentration not given here. To be noted: HepG2 mitochondrial potential, higher = more signal.
Test [7] in a line: JC-1 mitochondrial signal, unstimulated adipocytes – cell-based, JC-1 fluorescence, 3T3-L1 adipocytes, 24 h, 100 nL compound, profiling panel (AID 1168). Further: test concentration not given here. The settings on record: JC-1 mitochondrial fluorescence, higher = more signal, called active from +8 up or from −8 down.
The nature of test [8]: JC-1 mitochondrial signal, unstimulated myeloma cells – cell-based, JC-1 fluorescence, RPMI8226, 24 h, 100 nL compound, profiling panel (AID 1169). Further: test concentration not given here. To be noted: JC-1 mitochondrial potential fluorescence, higher = more signal.
Test [9] is described as follows: JC-1 mitochondrial signal, unstimulated MM1S myeloma – cell-based, JC-1 fluorescence, 24 h, 100 nL compound, profiling panel (AID 1170). Further: test concentration not given here. The settings on record: MM1S mitochondrial potential, higher = more signal.
A short description of test [10]: resazurin metabolic signal in A549 cells – cell-based, resazurin fluorescence, 24 h, PK04 Diversity Set, profiling panel (AID 1171). Further: test concentration not given here. To be noted: A549 viability, higher = more signal, called active from +8 up or from −8 down. For orientation: Alamar Blue is a resazurin reagent that responds to reducing activity.
Test [11] is described as follows: resazurin metabolic signal in HepG2 cells – cell-based, resazurin fluorescence, 24 h, PK04 Diversity Set, profiling panel (AID 1172). Further: test concentration not given here. The settings on record: HepG2 viability, higher = more signal.
A short description of test [12]: budding yeast growth changes without added modifier – OD600, strain BY4716, 24 h, basal condition, primary screen (AID 1173). To be noted: S. cerevisiae BY4716 growth, OD600, 24 h; higher = more signal, called active from +8 up or from −8 down.
The nature of test [13]: viability profiling in MM1S myeloma cells – cell-based, resazurin fluorescence, basal, 24 h, PK04 Diversity Set, profiling panel (AID 1174). Further: test concentration not given here. To be noted: higher = more signal, called active from +8 up or from −8 down.
Test [14] addresses Dihydroorotate dehydrogenase (quinone), mitochondrial (Plasmodium falciparum (isolate 3D7)) (UniProt Q08210). Nature of the test: inhibition of P. falciparum DHODH – biochemical, C-terminal His tag, absorbance 600 nm, primary screen (AID 1175).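 Further: recombinant parasite enzyme with a five histidine tag at its C terminus; test concentration not given here.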 To be noted: PfDHODH enzyme, DCIP absorbance 600 nm; higher = more signal, called active from +8 up or from −8 down.
The nature of test [15]: inhibition of PAO1 biofilm formation – strain PAO1, LB-PBS medium, absorbance 600 nm, primary screen (AID 1176). Further: test concentration not given here. To be noted: P. aeruginosa PAO1 growth/biofilm, A600, 12 h; higher = more signal.
A short description of test [16]: growth modulation of vineyard yeast isolate – strain RM11-1a, OD600, basal, 24 h, primary screen (AID 1177).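 Further: cultures grown under basal conditions with no added stressor; test concentration not given here.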 The settings on record: S. cerevisiae RM11-1a growth, OD600, 24 h; higher = more signal, called active from +8 up or from −8 down.
Test [17] in a line: growth of efflux-deficient E. coli DRC39 – strain DRC39, OD650, 24 h, E. coli filamentation inducers, primary screen (AID 1178).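 Further: growth measured as culture turbidity by optical density at 650 nm; test concentration not given here.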 The settings on record: E. coli DRC39 acrAB, higher = more signal, called active from +8 up or from −8 down.
The nature of test [18]: growth of efflux-deficient E. coli DRC39 – strain DRC39, OD650, 48 h, E. coli filamentation inducers, primary screen (AID 1179).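 Further: screen aims at cell division blockers that make cells filament.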 To be noted: E. coli DRC39 delta-acrAB growth, higher = more signal, called active from +8 up or from −8 down.
The nature of test [19]: viability profiling in RPMI8226 myeloma cells – cell-based, resazurin fluorescence, basal, 24 h, PK04 Diversity Set, profiling panel (AID 1180).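 Further: RPMI8826 multiple myeloma cell line at 5000 cells per well; test concentration not given here.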 The settings on record: higher = more signal.
Test [20] addresses E3 ubiquitin-protein ligase XIAP (Homo sapiens) (UniProt P98170). Kind of test: small molecules binding XIAP protein – biophysical, small-molecule microarray, fluorescence 635 nm, primary screen (AID 1181).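 Further: score merges 667 nm emission and signal to noise over triplicate slides.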 The settings on record: higher = more signal.

Chain of E3 ubiquitin-protein ligase XIAP (Homo sapiens) (P98170 whole entry, looked up): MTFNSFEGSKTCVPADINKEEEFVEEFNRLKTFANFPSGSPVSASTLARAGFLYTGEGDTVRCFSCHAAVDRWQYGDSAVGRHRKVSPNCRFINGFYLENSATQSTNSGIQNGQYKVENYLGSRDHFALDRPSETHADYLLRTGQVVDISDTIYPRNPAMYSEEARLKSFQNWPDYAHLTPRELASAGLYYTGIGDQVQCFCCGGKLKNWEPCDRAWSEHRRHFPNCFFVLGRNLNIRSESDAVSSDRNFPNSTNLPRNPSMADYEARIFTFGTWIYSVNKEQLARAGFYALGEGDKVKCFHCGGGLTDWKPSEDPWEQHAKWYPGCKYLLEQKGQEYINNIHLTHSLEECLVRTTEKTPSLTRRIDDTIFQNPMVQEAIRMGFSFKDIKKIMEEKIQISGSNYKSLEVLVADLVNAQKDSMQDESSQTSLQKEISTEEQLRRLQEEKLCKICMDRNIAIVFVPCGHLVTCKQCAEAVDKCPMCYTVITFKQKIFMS
Chain of Dihydroorotate dehydrogenase (quinone), mitochondrial (Plasmodium falciparum (isolate 3D7)) (Q08210 whole entry, looked up): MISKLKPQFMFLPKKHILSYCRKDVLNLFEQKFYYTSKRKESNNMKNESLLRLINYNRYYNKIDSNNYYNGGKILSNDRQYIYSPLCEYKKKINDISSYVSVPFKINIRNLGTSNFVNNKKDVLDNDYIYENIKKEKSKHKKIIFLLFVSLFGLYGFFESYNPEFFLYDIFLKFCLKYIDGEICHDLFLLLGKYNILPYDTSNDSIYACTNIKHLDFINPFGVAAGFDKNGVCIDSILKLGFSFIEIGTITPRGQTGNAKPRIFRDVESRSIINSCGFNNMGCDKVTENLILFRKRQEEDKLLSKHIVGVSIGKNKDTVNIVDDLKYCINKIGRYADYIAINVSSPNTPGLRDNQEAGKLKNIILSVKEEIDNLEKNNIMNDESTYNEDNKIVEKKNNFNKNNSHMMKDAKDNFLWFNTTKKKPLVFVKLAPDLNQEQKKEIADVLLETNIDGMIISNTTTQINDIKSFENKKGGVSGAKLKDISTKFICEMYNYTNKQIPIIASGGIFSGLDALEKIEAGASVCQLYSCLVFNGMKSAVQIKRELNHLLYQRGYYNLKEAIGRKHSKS

As to `CCC#CCN(Cc1ccccc1Br)[C@H](/C=C/c1ccccc1)[C@@H](O)Cc1ccccc1`, the z-score was 0.178 in test [1]; -0.0581 in test [2]; -0.124 in [3]; -0.227 in [4]; -2.42 in [5]; -2.35 in test [6]. Further, the z-score in [7] was -1.44 (inactive); in test [8], -0.608; in [9] it was -0.32; in [10], 1.36 (inactive); in [11] it was 1.53; in test [12] it was 0.238 (inactive). The z-score in [13] was 0.753 (inactive); in [15], -0.553 (inactive); in test [16], 0.846 (inactive); in test [17] it was 1.19 (inactive); in [18], 0.994 (inactive); in test [19] it was 0.0518. The composite z-score in test [14] was 0.514 (inactive); in test [20] it was 0.0101.

Take `C#CCCCON=C1C[C@@H](O)[C@@H](O)[C@@H]2[C@@H]3C(=O)N(Cc4ccc5c(c4)OCO5)C(=O)[C@@H]3CC[C@H]12`: the z-score in [1] is 0.391; in [2], -0.027; in test [3] it was -0.464; in test [4], 0.484; in test [5], 0.0196; in test [6] it was -0.537. For the same compound, the z-score in [7] was -0.0334 (inactive); in test [8], -0.427; in test [9], -0.778; in [10], 0.495 (inactive); in [11] it was 0.168; in [12], 0.0943 (inactive). In addition, the z-score is -0.255 (inactive) in test [13]; -0.708 (inactive) in [15]; 0.162 (inactive) in test [16]; 0.483 (inactive) in test [17]; 0.961 (inactive) in test [18]; 0.126 in test [19]. In addition, the composite z-score is -0.338 (inactive) in test [14] and -0.127 in test [20].

`CC(C)[C@H]1NC(=O)[C@@]23C(=O)N[C@@H](Cc4ccccc4)C2[C@H](C)[C@@]2(C)O[C@H]2C3/C=C/C/C=C\CNC(=O)[C@H](C)NC1=O` (stereo not given in full): the z-score in test [1] is 0.011; in [2] it was 0.657; in test [3] it was -0.614; in [4], 0.434; in test [5], -0.938; in test [6] it was -0.458. Moreover, the z-score in [7] is -0.0933 (inactive); in [8] it was 0.279; in test [9] it was 0.498; in test [10], 0.0653 (inactive); in test [11] it was -0.546; in test [12], 0.976 (inactive). Moreover, the z-score in [13] is 0.323 (inactive); in test [15] it was 1.13 (inactive); in test [16], 1.01 (inactive); in test [17], -0.198 (inactive); in test [18], -0.301 (inactive); in test [19], 0.142. The figures for the composite z-score in test [14] and in [20] were -0.0591 (inactive) and -0.129, respectively.

With `COc1ccc([C@H]2C[C@H]3C(Br)=C[C@]2(OC)C(=O)[C@]32CO2)cc1`, the z-score in [1] is -0.909; in [2], -0.105; in test [3] it was -1.19; in test [4] it was -2.1; in test [5], -0.393; in test [6] it was -2.15. The z-score in test [7] was -0.414 (inactive); in test [8], -1.07; in test [9], -0.717; in test [10] it was 0.596 (inactive); in test [11], 0.531; in test [12] it was -3.26 (inactive). The z-score in [13] is -0.677 (inactive); in test [15], 0.662 (inactive); in test [16] it was -0.173 (inactive); in [17], 0.238 (inactive); in [18], 0.205 (inactive); in test [19] it was -0.139. For the same compound, the composite z-score is -0.314 (inactive) in test [14] and -0.0599 in [20].

Consider `Cc1ccc(S[C@]2(C(=O)NC(C)C)CC(=O)N(C3Cc4ccccc4C3)[C@@H]2c2ccc(CO)cc2)cc1`, for which the z-score was 0.0188 in test [1]; 2.29 in test [2]; 0.0794 in test [3]; 0.549 in test [4]; -1.02 in [5]; 0.0355 in [6]. The z-score in [7] is -0.636 (inactive); in test [8] it was 0.758; in [9], 0.643; in test [10] it was -0.0208 (inactive); in [11], 0.0858; in test [12], -0.0445 (inactive). The z-score in test [13] was 0.48 (inactive); in test [15] it was 0.229 (inactive); in test [16], -0.792 (inactive); in [17] it was -0.127 (inactive); in test [18] it was -0.768 (inactive); in [19], 0.33. In addition, the composite z-score in test [14] was -0.335 (inactive); in [20] it was 0.0181.
